A short description of assay [1]: TOX21_p53_BLA_p2_viability: Viability Assessment in the Tox21 HCT-116 p53 Agonism Beta-lactamase Assay, Phase 2 (AID 2283591).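 Also: actives lower the ATP signal meaning cytotoxicity.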 Put shortly:
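Cytotoxicity readout: CellTiter-Glo ATP luminescence, 30 min at room temperature, after the beta-lactamase read. Cells were HCT116 exposed 16 h at 37C to compounds pin-transferred at 217-fold dilution from DMSO stocks.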

For assay [2], the target named is Cellular tumor antigen p53 (Homo sapiens) (UniProt P04637). The assay can be described thus: TOX21_p53_BLA_p2_ratio: Tox21 HCT-116 p53 Agonism Beta-lactamase Assay, Ratio, Phase 2 (AID 2283592). Put shortly:
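Plated HCT116 p53-bla cells (4000/well) received compound after 5 h, then 16 h at 37C/5% CO2. CCF4-AM added, 2 h RT. Ratio of 460 to 530 nm emission taken as the p53 reporter signal.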

A short description of assay [3]: TOX21_p53_BLA_p3_viability: Viability Assessment in the Tox21 HCT-116 p53 Agonism Beta-lactamase Assay, Phase 3 (AID 2283593).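 Also: cells exposed to compound for 16 h before reading.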 Put shortly: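 Cellular ATP was quantified by CellTiter-Glo luminescence, read after 30 min at room temperature. Beforehand, HCT116 cells (4000/well) received compound 5 h post-seeding, 217-fold diluted from DMSO, then incubated 16 h at 37C.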

The target of assay [4] is Cellular tumor antigen p53 (Homo sapiens) (UniProt P04637). The assay is described as follows: TOX21_p53_BLA_p3_ratio: Tox21 HCT-116 p53 Agonism Beta-lactamase Assay, Ratio, Phase 3 (AID 2283596). Put shortly: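 Cells were seeded at 4000/well, rested 5 h at 37C, then dosed with DMSO compound solutions (217-fold dilution) for 16 h. CCF4-AM substrate was loaded for 2 h at room temperature, and the 460/530 nm emission ratio was fitted for gain of signal versus DMSO.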

Assay [5] can be described thus: TOX21_p53_BLA_p4_viability: Viability Assessment in the Tox21 HCT-116 p53 Agonism Beta-lactamase Assay, Phase 4 (AID 2283597).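 Also: hits lower the luminescence signal meaning cytotoxicity.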 The procedure, abridged:
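Readout: ATP luminescence (CellTiter-Glo), measured 30 min after reagent addition at RT. The reagent followed a 2 h CCF4-AM incubation, and the cells had been exposed to compound for 16 h at 37C.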

Assay [6] has as its target Cellular tumor antigen p53 (Homo sapiens) (UniProt P04637). The assay can be described thus: TOX21_p53_BLA_p5_ratio: Tox21 HCT-116 p53 Agonism Beta-lactamase Assay, Ratio, Phase 5 (AID 2283599). Put shortly:
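Beta-lactamase reporter ratio (blue 460 nm over green 530 nm, 405 nm excitation) after 2 h CCF4-AM loading, in HCT-116 cells exposed 16 h at 37 C to compounds pinned at 217-fold dilution. Increases relative to DMSO baseline scored.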

A short description of assay [7]: TOX21_p53_BLA_p5_viability: Viability Assessment in the Tox21 HCT-116 p53 Agonism Beta-lactamase Assay, Phase 5 (AID 2283600). Put shortly: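 Workflow: seed 4000 cells per well, wait 5 h, add compounds (DMSO, 217-fold dilution), incubate 16 h, load CCF4-AM 2 h, add CellTiter-Glo, read luminescence after 30 min.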
For assay [8], the target named is Cellular tumor antigen p53 (Homo sapiens) (UniProt P04637). The assay is described as follows: TOX21_p53_BLA_p4_ratio: Tox21 HCT-116 p53 Agonism Beta-lactamase Assay, Ratio, Phase 4 (AID 2283601). Put shortly: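 Signal is the blue/green (460nm/530nm) ratio of cleaved versus uncleaved CCF4-AM substrate, read after 2 h substrate loading. Cells were HCT116 carrying the p53-responsive beta-lactamase reporter, dosed 16 h at 37C, 5% CO2; CellTiter-Glo measured in parallel.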

For assay [9], the target named is Thyroid hormone receptor alpha (Rattus norvegicus) + Thyroid hormone receptor beta (Rattus norvegicus) (UniProt P18113+P63059). The assay can be described thus: TOX21_TR_LUC_GH3_Antagonist_Followup: Tox21 GH3 Thyroid Hormone Receptor Antagonism Luciferase Follow-Up Assay (AID 2283942). Put shortly: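 Loss of T3-driven (1.0 nM final) reporter activity in GH3 cells was read by ONE-Glo luminescence after 24 h incubation at 37C; 15-point compound series spanned 92 uM to 5nM final, 1,500 cells/well.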

A further assay addresses THRA (gene 7067) (UniProt P10827). The assay can be described thus: TOX21_TRA_COA_Antagonist_Followup_ratio: Tox21 Thyroid Hormone Receptor alpha Antagonism through Coactivator Recruitment Follow-Up Assay, Ratio (AID 2283953). Put shortly: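 GST-TRα LBD 2.5 nM, BSA 0.10%, + cpd; then FITC-SRC-2 peptide 200 nM + Tb-anti-GST Ab 2 nM. TR-FRET ratio 520/495 nm. Norm: DMSO = 0%, T3 = 100%.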

Assay [10] is described as follows: TOX21_TRB_BLA_Antagonist_Followup_viability: Viability Assessment in the Tox21 Thyroid Hormone Receptor beta Antagonism Beta-lactamase (BLA) Follow-Up Assay (AID 2283961). The procedure, abridged:
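TRβ-bla HEK293T (human TRβ LBD fused to GAL4 DBD), 3,000 cells/well, 2% charcoal-stripped FBS, phenol red-free medium; 18 h compound exposure, 37C; CellTiter-Glo 30 min RT; luminescence, loss-of-signal readout.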

Assay [11] has as its target Retinoic acid receptor RXR-alpha (Homo sapiens) (UniProt P19793). The assay is described as follows: TOX21_TR_RXR_BLA_Antagonist_Followup_ratio: Tox21 Thyroid Hormone Receptor beta Retinoid X Receptor alpha (RXRa) Antagonism Beta-lactamase (BLA) Follow-Up Assay, Ratio (AID 2283972). The procedure, abridged:
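HEK293T RXRa-bla, 2% charcoal-stripped FBS medium, 16 h compound exposure at 37C, qHTS 11 conc x3. CCF4 FRET ratio ch2/ch1 (460:530), DMSO = baseline, loss-of-signal fit.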

Assay [12] can be described thus: TOX21_TR_RXR_BLA_Antagonist_Followup_viability: Viability Assessment in the Tox21 Thyroid Hormone Receptor beta Retinoid X Receptor alpha (RXRa) Antagonism Beta-lactamase (BLA) Follow-Up Assay (AID 2283979). Put shortly: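 Follow-up compounds (11 concentrations, triplicate) were incubated 16 h at 37C/5% CO2 with HEK293T RXRa-bla cells seeded at 2,500/well in charcoal-stripped-serum medium. ATP content by CellTiter-Glo luminescence gave viability; curves fitted in both directions against DMSO.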

For the next assay, the target named is PGR (gene 5241) (UniProt P06401). The assay can be described thus: TOX21_PR_BLA_Followup_Antagonist_ratio: Tox21 HEK293 Progesterone Receptor (PR) Antagonism Beta-lactamase Follow-Up Assay, Ratio (AID 2283934).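 Also: PR-UAS-bla HEK293T cells stimulated with 1 nM R5020 agonist for 16 hr.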 Put shortly:
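Cells are plated, rested 6 hr, then dosed with test compound in DMSO and challenged with 1 nM promegestone. After 16 hr incubation, substrate loading for 2 h at room temperature precedes fluorescence reading; viability is measured in the same wells.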

A short description of assay [13]: TOX21_PR_BLA_Followup_Antagonist_viability: Viability Assessment in the Tox21 HEK293 Progesterone Receptor (PR) Antagonism Beta-lactamase Follow-Up Assay (AID 2283936).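 Also: cells exposed to compound with R5020 agonist for 16 h; hits lower the luminescence signal meaning cytotoxicity.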 The procedure, abridged:
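PR-UAS-bla HEK293T cells in medium with 2% charcoal-stripped FBS were treated with compounds plus R5020 for 16 hr at 37C. After the beta-lactamase read, CellTiter-Glo was added to the same wells and luminescence read after 30 min at room temperature.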

Assay [14] is described as follows: TOX21_PR_LUC_Followup_Agonist_viability: Viability Assessment in the Tox21 HEK293 Progesterone Receptor (PR) Agonism Luciferase Follow-Up Assay (AID 2283941).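 Also: loss of signal means cytotoxicity so actives lower viability.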 The procedure, abridged: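 Multiplexed viability endpoint of the PR agonist luciferase follow-up: HEK293-PR-A-luc cells treated 16 h at 37C, with viability scored as decrease in CellTiter-Glo ATP signal.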

Where “and” joins values, the source holds several entries; their conditions need not be identical. Equal values may be shown once. Inconclusive results are not listed. Calls of active or inactive are those of the source. The calls were made as follows: active = hit-call score of the fitted dose curve at least 0.9, where 1 is the maximum; inconclusive = response in the unintended direction; inactive = score below 0.9.

Cellular tumor antigen p53 (Homo sapiens), sequence (P04637 whole entry, looked up): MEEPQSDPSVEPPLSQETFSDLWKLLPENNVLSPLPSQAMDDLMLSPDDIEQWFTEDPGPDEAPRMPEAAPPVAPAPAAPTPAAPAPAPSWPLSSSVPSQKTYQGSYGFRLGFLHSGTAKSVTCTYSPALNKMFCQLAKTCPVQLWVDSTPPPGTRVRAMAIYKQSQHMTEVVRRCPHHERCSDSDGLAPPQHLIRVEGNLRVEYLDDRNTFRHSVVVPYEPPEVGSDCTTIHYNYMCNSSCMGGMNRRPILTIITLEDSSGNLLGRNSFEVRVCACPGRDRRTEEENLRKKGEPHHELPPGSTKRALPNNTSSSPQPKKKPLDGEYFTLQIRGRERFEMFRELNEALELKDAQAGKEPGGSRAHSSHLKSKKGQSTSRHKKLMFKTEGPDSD
Retinoic acid receptor RXR-alpha (Homo sapiens), sequence (P19793 whole entry, looked up): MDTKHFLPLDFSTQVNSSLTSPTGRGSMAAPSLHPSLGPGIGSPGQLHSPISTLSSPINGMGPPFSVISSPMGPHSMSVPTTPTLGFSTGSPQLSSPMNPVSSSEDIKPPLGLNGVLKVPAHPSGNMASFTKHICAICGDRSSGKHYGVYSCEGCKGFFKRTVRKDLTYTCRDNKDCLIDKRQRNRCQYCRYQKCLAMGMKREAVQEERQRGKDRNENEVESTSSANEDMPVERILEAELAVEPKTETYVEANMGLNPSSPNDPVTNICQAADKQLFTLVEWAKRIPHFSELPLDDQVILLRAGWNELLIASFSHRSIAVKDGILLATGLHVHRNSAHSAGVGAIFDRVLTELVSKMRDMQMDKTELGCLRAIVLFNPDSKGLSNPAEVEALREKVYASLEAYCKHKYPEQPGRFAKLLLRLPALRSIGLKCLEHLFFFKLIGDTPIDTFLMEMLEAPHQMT
THRA (gene 7067), sequence (P10827 whole entry, looked up, the tested form may be a part): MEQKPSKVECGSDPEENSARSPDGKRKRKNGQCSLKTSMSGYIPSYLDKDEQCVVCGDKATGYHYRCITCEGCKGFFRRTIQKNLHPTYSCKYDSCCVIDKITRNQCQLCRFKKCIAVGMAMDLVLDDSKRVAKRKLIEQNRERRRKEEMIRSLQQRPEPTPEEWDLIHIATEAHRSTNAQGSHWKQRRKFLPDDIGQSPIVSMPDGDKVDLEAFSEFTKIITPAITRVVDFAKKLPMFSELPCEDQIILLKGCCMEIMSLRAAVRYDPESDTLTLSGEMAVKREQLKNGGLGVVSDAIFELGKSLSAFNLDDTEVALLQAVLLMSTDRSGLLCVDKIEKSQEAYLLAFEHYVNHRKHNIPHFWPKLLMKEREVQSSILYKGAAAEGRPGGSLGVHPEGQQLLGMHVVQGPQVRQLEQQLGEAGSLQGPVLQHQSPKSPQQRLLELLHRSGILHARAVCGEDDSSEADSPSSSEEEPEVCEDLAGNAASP
PGR (gene 5241), sequence (P06401 whole entry, looked up): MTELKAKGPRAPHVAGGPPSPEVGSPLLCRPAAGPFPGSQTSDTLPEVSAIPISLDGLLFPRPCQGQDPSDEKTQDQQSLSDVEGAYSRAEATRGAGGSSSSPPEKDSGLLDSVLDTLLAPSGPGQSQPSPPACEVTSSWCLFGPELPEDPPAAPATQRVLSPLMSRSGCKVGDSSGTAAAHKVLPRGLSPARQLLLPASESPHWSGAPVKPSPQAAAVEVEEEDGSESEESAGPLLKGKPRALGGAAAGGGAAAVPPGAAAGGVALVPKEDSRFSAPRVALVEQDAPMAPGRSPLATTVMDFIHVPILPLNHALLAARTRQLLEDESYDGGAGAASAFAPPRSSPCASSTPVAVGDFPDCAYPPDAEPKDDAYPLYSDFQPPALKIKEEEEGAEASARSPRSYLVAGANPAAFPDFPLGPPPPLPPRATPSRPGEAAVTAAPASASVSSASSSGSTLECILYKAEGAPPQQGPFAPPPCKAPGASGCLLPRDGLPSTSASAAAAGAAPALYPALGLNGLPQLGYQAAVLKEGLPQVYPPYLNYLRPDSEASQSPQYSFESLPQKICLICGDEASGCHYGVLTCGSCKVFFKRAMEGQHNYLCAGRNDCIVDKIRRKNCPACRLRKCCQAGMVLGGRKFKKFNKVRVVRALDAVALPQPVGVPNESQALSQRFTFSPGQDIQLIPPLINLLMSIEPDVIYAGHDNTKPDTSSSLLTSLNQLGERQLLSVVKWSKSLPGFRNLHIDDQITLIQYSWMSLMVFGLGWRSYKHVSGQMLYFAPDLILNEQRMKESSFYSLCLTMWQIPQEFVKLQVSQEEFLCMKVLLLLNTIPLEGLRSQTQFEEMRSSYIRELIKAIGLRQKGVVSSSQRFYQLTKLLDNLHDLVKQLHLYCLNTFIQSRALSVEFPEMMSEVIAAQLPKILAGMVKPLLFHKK

For orientation: AC50 means the midpoint of the concentration-response curve, whichever way the signal moves. On to `NC(=O)C(=O)NN=Cc1ccc([N+](=O)[O-])o1`, for which the result in assay [1], in assay [3], in assay [4] and in assay [7] was inactive. Besides, the AC50 was 39.8 µM (active) in assay [2], 42.3 µM (active) in assay [5], 37.1 µM (active) in assay [6] and 41.8 µM (active) in [8].

Take `COCCCC/C(=N\OCCN)c1ccc(C(F)(F)F)cc1`: the molecule was classed as inactive in [1], in assay [2], in [3], in assay [4], in assay [5] and in [6]. The outcome in assay [7] and in assay [8] was inactive.

Consider `O=C(O)c1cc(Cl)cc(Cl)c1`, for which the molecule was classed as inactive in assay [1], in assay [2], in [3], in assay [4], in assay [5] and in assay [6]. In addition, the call in assay [7] and in assay [8] was inactive.

On to `COc1c(C)c2c(c(O)c1C/C=C(\C)CCC(=O)OCCN1CCOCC1)C(=O)OC2`, for which the outcome in assay [1], in assay [3] and in [7] was inactive. The AC50 in [2] is 0.139 µM (active); in assay [4], 164 nM (active); in [5], 0.805 µM (active); in assay [6] it was 0.183 µM (active); in assay [8] it was 0.194 µM (active).

For `Cc1nnc(NS(=O)(=O)c2ccc(N)cc2)s1`, the molecule was called inactive in assay [1], in assay [2], in [3], in assay [4], in assay [5] and in assay [6]. Further, the call in assay [7] and in assay [8] was inactive.

As to `C[n+]1cc2c3c(ccc2c2ccc4cc5c(cc4c21)OCO5)OCO3`, the AC50 in assay [1] was 4.28 µM (active); in [2], 4.96 µM (active); in assay [3], 2.31 µM (active); in [4] it was 2320 nM (active); in assay [5], 3.64 µM (active); in [6], 5.66 µM (active). Besides, the AC50 in [7] is 5.48 µM (active); in assay [8], 9.14 µM (active).

In the case of `CC[C@@]1(O)C(=O)OCc2c1cc1n(c2=O)Cc2cc3c(CN(C)C)c(O)ccc3nc2-1`, the AC50 in assay [1] is 7.02 µM (active); in [2], 0.807 µM (active); in [3], 7.35 µM (active); in assay [4] it was 381 nM (active); in assay [5], 7.74 µM (active); in [6], 0.692 µM (active). Further, the AC50 in [7] is 7.27 µM (active); in [8], 6.7 µM (active). The result (in [9]; in the assay with THRA (gene 7067); in [10]; in assay [11]) was inactive.

In the case of `Nc1c2ccccc2nc2ccccc12`, the call (in assay [1]; in [3]; in [5]; in assay [7]; with THRA (gene 7067); in [10]) was inactive. Moreover, the outcome in assay [11] was inactive. Besides, the AC50 in [2] was 2.18 µM (active) and 2.99 µM (active); in [4], 5.09 µM (active) and 6.02 µM (active); in [6], 3.58 µM (active) and 3.94 µM (active); in [8], 2.28 µM (active) and 5.34 µM (active); in [9], 6.25 µM (active); in assay [12], 10.6 µM (active).

For the molecule `C[C@]12C=CC(=O)C=C1[C@@H](F)C[C@@H]1[C@@H]2[C@@H](O)C[C@@]2(C)[C@H]1CC[C@]2(O)C(=O)CO`, the outcome in assay [1], in assay [2], in assay [5], in assay [6], in assay [7] and in assay [8] was inactive. The result (with PGR (gene 5241); in assay [13]; in assay [14]) was inactive. Further, the AC50 in assay [3] is 37.3 µM (active); in [4], 43500 nM (active).

For the origin of these results see PubChem BioAssay (EPA / NIEHS).
